# Test results reported in PubChem BioAssay (Tox21).
# Unmarked numbers belong to inactive results. Calls come from the whole dose curve; as a rule, active = well fitted curve in the direction sought with a large enough effect in the repeat runs; inconclusive = weak or mixed curves; inactive = flat fitted curve, though single readings scatter.
# Assay: qHTS assay to test for compound auto fluorescence at 535 nm (green) in HEK293 cells (AID 720680)
# Details: green autofluorescence 485/535 nm; series mostly up to 91.3 µM; fluorescence, % of fluorescein: at the top concentration
# % is set by controls: 0 for no effect and ±100 for the full control effect.
row,SMILES,"fluorescence, % of fluorescein"
1,CCCCCCCCCCCCCCBr,0.0322% [at 95.7 µM]
2,CCN1CCN(C(=O)N[C@@H](C(=O)N[C@@H]2C(=O)N3[C@@H]2SC(C)(C)[C@H]3C(=O)O)c2ccccc2)C(=O)C1=O,-0.146% [at 46 µM]
3,CCCCNCC,-0.0362%
4,C[Si](C)(C)O[Si](O)(O)O,0.0748%
5,O=C(CCBr)N1CCN(C(=O)CCBr)CC1,-0.0246% [at 46 µM]
6,C/C(=N\O)c1ccc(OCC(=O)N2CCCCC2)cc1,0.0147% [at 46 µM]
7,CC/C=C\CCCCCCCCCCOC(C)=O,0.102%
8,CC1=C(O)C(=O)CO1,0.0541%
9,CC(C)C(C)C,-0.0052%
10,O=C(O)Cc1c(Cl)ccc(Cl)c1Cl,-0.0154%
11,N=C(N)S(=O)O,-0.0317%
12,CC(C)(C)C(=O)CCc1ccc(Cl)cc1,0.01%
13,CC[C@@]1(c2ccccc2)NC(=O)N(C)C1=O,0.135% [at 46 µM]
14,CCCCCCCCS(=O)(=O)O,0.0116%
15,C=CCCCCCCCCCCCCCC,-0.003% [at 18.6 µM]
16,N#CC1(N)CCCCC1,0.0255% [at 95.7 µM]
17,CN(C)c1ccncc1,-0.0304%
18,BrCCOc1ccccc1,0.0595%
19,O=C1CC2(CCCC2)CC(=O)N1CCNCC1COc2ccccc2O1 (stereo unspecified),0.0231% [at 46 µM]
20,CCOC(=O)c1ccc(N(C)C)cc1,0.109%
21,N=C(N)N1CCc2ccccc2C1,0.0733% [at 46 µM]
22,CNC(C)=O,0.172%
23,C=CCN(CC=C)CC=C,0.0046%
24,COc1cc(NS(=O)(=O)c2ccc(N)cc2)ncn1,0.0387% [at 18.6 µM]
25,NNC(=O)CCCCC(=O)NN,-0.221%

# Assay: qHTS assay to test for compound auto fluorescence at 460 nm (blue) in HEK293 cell free culture (AID 720681)
# Details: cell-free medium, autofluorescence 405/460 nm (blue); series mostly up to 91.3 µM; fluorescence, % of fluorescent control: at the top concentration
# Procedure, shortened: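 Blue fluorescence (Ex 405/Em 460 nm, triamterene-equivalent) was read immediately after pin transfer of compound or DMSO into medium (DMEM, 10% FBS) without cells.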
row,SMILES,"fluorescence, % of fluorescent control"
1,CC/C=C/CCCCCCCCCCOC(C)=O,0.0904%
2,Cc1ccc(Br)cc1,-0.042%
3,O=C(O)/C=C(\CC(=O)O)C(=O)O,0.107% [at 46 µM]
4,C=CCON/C(CCC)=C1\C(=O)CC(C)(C)C(C(=O)OC)=C1O,-0.257%
5,CCOc1ccccc1OCCN[C@H](C)Cc1ccc(OC)c(S(N)(=O)=O)c1,-0.115% [at 46 µM]
6,CCCCCCCCCCCCCCBr,-0.0135% [at 95.7 µM]
7,CCN1CCN(C(=O)N[C@@H](C(=O)N[C@@H]2C(=O)N3[C@@H]2SC(C)(C)[C@H]3C(=O)O)c2ccccc2)C(=O)C1=O,-0.132% [at 46 µM]
8,Cc1ccccc1OCC(=O)O,-0.0463%
9,C/C(=N\O)c1ccc(OCC(=O)N2CCCCC2)cc1,0.0437% [at 46 µM]
10,COCc1nnc(-c2ccc[n+]([O-])c2)n1-c1c(Cl)c(Cl)cc2[nH]c(=O)c(=O)[nH]c12,-0.0175%
11,CC1(C)S[C@@H]2[C@H](NC(=O)Cc3ccccc3)C(=O)N2[C@H]1C(=O)O (tested in a mixture with another compound),0.0477% [at 46 µM]
12,CC1=C(O)C(=O)CO1,0.606%
13,CC(C)C(C)C,-0.0871%
14,O=C(O)Cc1c(Cl)ccc(Cl)c1Cl,0.091%
15,CCC(=O)OCCOc1ccccc1,-0.0547%
16,N=C(N)S(=O)O,0.0204%
17,CC(C)(C)C(=O)CCc1ccc(Cl)cc1,-0.0181%
18,CCCCCCCCS(=O)(=O)O,0.0218%
19,C=CCCCCCCCCCCCCCC,0.006% [at 18.6 µM]
20,CN(C)c1ccncc1,0.0167%
21,BrCCOc1ccccc1,-0.113%
22,CCOC(=O)c1ccc(N(C)C)cc1,0.444%
23,N=C(N)N1CCc2ccccc2C1,-0.0901% [at 46 µM]
24,CNC(C)=O,0.0552%
25,C=CCN(CC=C)CC=C,-0.246%
26,COc1cc(NS(=O)(=O)c2ccc(N)cc2)ncn1,0.0083% [at 18.6 µM]
